Experimental data published in PubChem BioAssay AID1347055 (National Center for Advancing Translational Sciences (NCATS), 2019).
About 120 (0.22%) of roughly 54,000 compounds were called active. Roughly 8% stayed inconclusive and do not appear here. Calls follow the shape of the dose curve; as a rule, active = well fitted inhibition curve with a large enough effect; inconclusive = small, poorly fitted or top-dose-only effect, or effect the other way; inactive = flat fitted curve, though single readings scatter. Shown is part of a subset that was picked to be rich in actives. Where a call stands in place of a potency, no number is given.

The compounds below were run against Fumarate hydratase, mitochondrial (Homo sapiens) (UniProt P07954) (assay: Identification of activators of human fumarate hydratase by quantitative high-throughput screening). Conditions: FH coupled MDH/diaphorase resazurin fluorescence, 15 min; series mostly up to 79.9 µM.
Chain of Fumarate hydratase, mitochondrial (Homo sapiens) (P07954 whole entry, looked up): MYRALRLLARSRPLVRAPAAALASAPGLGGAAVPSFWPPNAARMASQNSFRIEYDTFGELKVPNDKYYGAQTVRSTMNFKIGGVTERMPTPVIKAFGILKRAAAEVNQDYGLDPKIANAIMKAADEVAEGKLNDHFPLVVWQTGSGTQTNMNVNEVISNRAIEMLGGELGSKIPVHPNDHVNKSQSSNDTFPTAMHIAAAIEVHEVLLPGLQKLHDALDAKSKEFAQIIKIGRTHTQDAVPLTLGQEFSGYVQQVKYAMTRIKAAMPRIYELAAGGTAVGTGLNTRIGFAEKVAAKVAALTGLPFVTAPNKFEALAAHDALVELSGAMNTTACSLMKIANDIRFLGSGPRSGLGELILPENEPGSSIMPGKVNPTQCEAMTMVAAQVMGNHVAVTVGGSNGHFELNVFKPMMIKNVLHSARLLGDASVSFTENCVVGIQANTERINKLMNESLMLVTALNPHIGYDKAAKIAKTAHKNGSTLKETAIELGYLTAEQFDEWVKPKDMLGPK
Also: the screen sought activators but most active calls are inhibition curves; nearly all actives have a fitted effect of over 45% in size.
Potency is read from the fitted curve at half-maximal effect.

SMILES	activity change, negative = inhibition	Potency
Cc1ccc(C)c(Cn2c(C(=O)O)c(CNCc3cccs3)c3ccccc32)c1	inactive	
CC1(O)CC(O)C2(O)C=COC(O[C@@H]3O[C@H](CO)[C@@H](O)[C@H](O)[C@H]3O)C12 (stereo not given in full)	inactive	
Cc1cc2c(cc1S(=O)(=O)CCC(=O)NCc1ccccc1)OCC(=O)N2	inactive	
C=CC(C)(O)CO[C@@H]1O[C@H](CO)[C@@H](O)[C@H](O)[C@H]1O (stereo not given in full)	inactive	
[N-]=[N+]=N[C@]1(CO)O[C@@H](n2ccc(N)nc2=O)[C@@H](O)[C@@H]1O	inactive	
CC(=O)c1ccc(NC(=O)CCc2nc(-c3ccc(C)cc3)no2)cc1	inactive	
Cc1cc2ccccc2n1CCNC(=O)c1ccc(F)cc1	inactive	
COc1cc(C2c3cc(O)c(OC)cc3CC(CO)C2CO)ccc1O (stereo not given)	inactive	
CC(=O)[C@@H]1C[C@H](C(C)(C)O[C@@H]2O[C@H](CO)[C@@H](O)[C@H](O)[C@H]2O)CC[C@@]2(CO)OC(=O)C[C@@H]12	7.44% [at 53.3 µM] (inactive)	
CCc1cc2c(cc3c(=O)n(CC(=O)NCCc4ccc(OC)c(OC)c4)ncn32)s1	inactive	
O=C(/C=C/c1ccc(O)cc1)OCC1=C[C@@H](O)[C@@H]2C=CO[C@@H](O[C@@H]3O[C@H](CO)[C@@H](O)[C@H](O)[C@H]3O)[C@H]12	inactive	
CCOc1cccc2c1N[C@@H](c1ccc(C(=O)O)cc1)[C@H]1CC=C[C@@H]21		28.2 µM (active)
CC(CCC1(O)OC2CC3C4CC=C5C[C@@H](O[C@@H]6O[C@H](CO)[C@@H](O[C@@H]7O[C@@H](C)[C@H](O)[C@@H](O)[C@H]7O)[C@H](O)[C@H]6O[C@@H]6O[C@@H](C)[C@H](O)[C@@H](O)[C@H]6O)CC[C@]5(C)C4CC[C@]3(C)[C@@]2(O)[C@@H]1C)CO[C@@H]1O[C@H](CO)[C@@H](O)[C@H](O)[C@H]1O (stereo not given in full)	inactive	
CC1(C)CC[C@]2(C(=O)O)CC[C@]3(C)C(=CCC4[C@@]5(C)C[C@H](O)[C@H](O[C@@H]6OC[C@H](O)[C@H](O)[C@H]6O)[C@@](C)(CO)C5CC[C@]43C)[C@@H]2C1 (stereo not given in full)	inactive	
N#CSc1cc(SC#N)c(N)nc1N	inactive	
Cc1cn(CCN2CCN(c3ccccc3-c3cc(C#N)cc(C(=O)NCCCN4CCCC4)c3)CC2)c2ccccc12	inactive	
CC(=O)OC1CCC2(C)C(CCC3(C)C2CC=C2C4CC(C)(C)CCC4(C)CCC23C)C1(C)C(=O)O (stereo not given)	inactive	
CCCN(CCC)CCCNC(=O)Cn1ncc2c3ccccc3n(Cc3ccccc3)c2c1=O	inactive	
COc1ccccc1NC(=O)CSc1oc(-c2ccco2)nc1S(=O)(=O)c1ccc(Br)cc1	inactive	
CCN(CC)C(=O)CSc1nc2ccsc2c(=O)n1Cc1ccccc1Cl	inactive	
CC1CN(C(=O)N2CCC(C(=O)NCc3ccco3)CC2)c2cc(Cl)ccc2O1 (stereo not given)	inactive	
C[C@@H]1C/C=C/C=C\C=C\C=C\[C@H](O[C@@H]2O[C@H](C)[C@@H](O)[C@H](N)[C@@H]2O)C[C@@H]2O[C@](O)(C[C@@H](O)C[C@H]3O[C@@H]3/C=C/C(=O)O1)C[C@H](O)[C@H]2C(=O)O	inactive	
Cc1c(C2=CCN(C(=O)N(C)C(C)C)CC2)nnn1-c1cccnc1F	inactive	
CC(C)(C)OC(=O)N1CCC(c2c(C(=O)NCCc3ccsc3)cnn2-c2ccc(F)cc2F)CC1	inactive	
CCOc1ccc(-n2c(SCC(=O)NCc3ccccc3)nc3n[nH]c(C)c3c2=N)cc1	inactive	

SMILES	activity change, negative = inhibition	Potency
CCC(COC)n1nnc2c(Nc3ccc(OC)cc3C)nc(C)cc21 (stereo not given)	inactive	
CC/C=C\CC1C(=O)C=CC1(CCCCCCCC(=O)O)OC(C)=O (stereo not given)	inactive	
Cc1cc2nn(-c3ccc(Cl)cc3)nc2cc1NC(=O)C(C)C	inactive	
COc1cc(C(C)=O)c(OC)c2c1OC(C)(C)C=C2	inactive	
O=C(COc1ccc(Cl)cc1)N(Cc1ccco1)Cc1ccco1	inactive	
CC[C@H](C)[C@H](NC(=O)[C@H]([C@@H](C)CC)N(C)C(C)=O)C(=O)N[C@H](C(=O)N[C@@H](CC(C)C)C(=O)[C@@]1(C)CO1)[C@@H](C)O	inactive	
CC(CNC(=O)c1nnc(Cc2cccc(F)c2)o1)c1ccccc1 (stereo not given)	inactive	
CCOc1ccc(CC(=O)NCCc2csc3nc(-c4ccccc4F)nn23)cc1	inactive	
COc1ccc(CCNc2ncnc3c2cnn3-c2ccc(C)cc2)cc1	inactive	
COc1ccc(CCN2C(=O)N(c3cccc(OC)c3)C(=O)C2CC(=O)Nc2ccccc2)cc1 (stereo not given)	inactive	
CCC/C=C/C=C/C1CC(O)C2(O)C(=O)OCC12 (stereo not given)	inactive	
O=C(OC1CN2CCC1CC2)N1CCc2ccccc2C1c1ccccc1 (stereo not given)	inactive	
COc1ccccc1CNc1nc2ccc(Cl)cc2n2cnnc12	inactive	
CCOc1ccc(/C=C(\C#N)c2nc3ccccc3c(=O)[nH]2)cc1OC	inactive	
COc1ccc(NC(=O)c2ccco2)cc1NC(=O)COc1ccc(C)c(C)c1	inactive	
Cc1ccc2nc(COc3cccc(NC(=O)c4ccccc4Cl)c3)cc(=O)n2c1	inactive	
Cc1c(O)cc2c(c1O)COC1(O)CCCOC21 (stereo not given)	inactive	
CCOc1cccc(CC(=O)N2CCc3c([nH]c4ccccc34)C2c2ccc(F)cc2)c1OCC (stereo not given)	inactive	
CCCOc1cccc(C(=O)Nc2cccc(NC(=O)c3ccc(C(C)(C)C)cc3)c2)c1	inactive	
CC(Nc1ncnc2nc[nH]c12)c1cc2cccc(Cl)c2c(=O)n1-c1ccccc1 (stereo not given)	inactive	
C/C=C(/COC(=O)/C(C)=C/C)C(=O)OC/C=C/c1ccc(OC)cc1	inactive	
Cc1cc(NC(=O)CSc2ncc(C(=O)Nc3ccc(Cl)cc3)c(=O)n2C)no1	inactive	
CC(=O)/C=C/C1(O)C(C)(C)CC(O)CC1(C)O (stereo not given)	inactive	
O=C(Cn1c(=O)n(-c2ccc(F)cc2)c(=O)c2sccc21)Nc1cccc(C(F)(F)F)c1	inactive	
COc1cccc(C(=O)c2sc3nc(-c4ccccc4)cc(C(F)(F)F)c3c2N)c1	inactive	
